KB-3-1 cytotox: kills parental KB-3-1 adenocarcinoma cells | hit rate 1.4% among 400,000 | Potency, µM (highest dose often 46.1 µM), actives largely listed as cytotoxic | AID 1347075 | KB-3-1 viability, CellTiter-Glo ATP luminescence, 72 h; further: on the % scale 0 is the no-effect control and ±100 the full control effect; nearly all actives have a fitted effect of over 60% in size
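Using CellTiter-Glo luminescence, growth of non-resistant KB-3-1 adenocarcinoma cells is assessed 72 h after pin-tool compound addition at 37 °C. Normalized responses across the concentration series yield fitted curves.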
ELG1 DNA repair: ELG1-dependent DNA repair inhibition. HEK293T ELG1-luciferase reporter, luminescence, 16 h; DNA damage induced by 5-fluorouridine. Potency, µM (series often up to 46.1 µM), without a hit: at the top dose activity change, negative = inhibition, usual class: inhibitors. hit rate 2.3% among 330,000; further: on the % scale 0 is the no-effect control and ±100 the full control effect; nearly all actives have a fitted effect of over 55% in size
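Cells (2,000 per well) received 5-fluorouridine plus test compound or DMSO and were incubated 16 hr at 37 °C, 5% CO2. Luciferase activity was read by luminescence 30 min after ONE-Glo addition; signal suppression marked inhibition of damage-induced ELG1 function.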
MCF10A rerep: induces DNA re-replication in MCF 10a normal breast cells | MCF 10A DNA re-replication, Hoechst nuclear intensity, 48 h | Potency, µM (highest dose often 46.1 µM), inactives show top-dose activity, positive = re-replication, usual class: activators | hit rate 2.9% among 350,000 | AID 624296; further: % of control where 0% means no effect; nearly all actives have a fitted effect of over 50% in size
KB-V1 MDR tox: kills drug-selected multidrug resistant KB-V1 cells | Potency, µM (doses to about 46.1 µM), hits mostly cytotoxic | hit rate 3.4% among 400,000 | KB-V1 MDR cells viability, CellTiter-Glo, 72 h; further: on the % scale 0 is the no-effect control and ±100 the full control effect; nearly all actives have a fitted effect of over 60% in size
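Cytotoxicity via CellTiter-Glo luminescence after 72 h compound exposure at 37 degrees C. Cells: drug-selected KB-V1 line, DMEM phenol-red free plus 10% FBS. Compounds tested at multiple concentrations; normalized data fitted to concentration-effect curves.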
SW480 rerep: inducers of DNA re-replication in SW480 colon cancer cells | SW480 DNA re-replication, Hoechst DNA content imaging, 48 h | hit rate 1.8% among 340,000 | AID 624297 | Potency, µM (titrated, usually from 46.1 µM), without a hit: at the top dose re-replication activation, usual class: activators; further: % of control where 0% means no effect; nearly all actives have a fitted effect of over 55% in size
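Cells (250 per well) received 23 nL compound or DMSO by pin tool and were kept 48 hr at 37 C, 5% CO2. Nuclei were then stained with Hoechst for 40 min and scanned for DNA content.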
The depositor's hits bear a star; i = inactive; u = inconclusive; x = no result shown; [ ] = dose if it differs, or a comment. Hits are enriched below; roughly 8.1% of the tested compounds scored in any of these assays. The call rests on the fitted dose curve; in most records, active means well fitted curve in the direction sought with a large enough effect; inconclusive means small, poorly fitted or top-dose-only effect, or another doubt; inactive means no such curve, though single readings can be large; an effect the other way counts as inactive or inconclusive. Potency means the concentration at half of the fitted maximal effect.

SMILES	KB-3-1 cytotox	ELG1 DNA repair	MCF10A rerep	KB-V1 MDR tox	SW480 rerep
CC12CCC=CC1=C(C=O)C1C2CCC2(C)C(O)CCC12 (stereo not drawn)	18µM*	x	u	u	26%
COc1ccc(CCNc2ccc(N3C(=O)CC(C)C3=O)cc2[N+](=O)[O-])cc1OC (stereo not drawn)	i	3.7µM*	0%	i	-6%
COc1cccc(C(=O)COc2ccccc2-c2ccccc2)c1	i	-11%	5%	i	u
COc1ccc(NC(=O)CCCNC(=O)Cn2cnc3sc4c(c3c2=O)CCCC4)c(OC)c1	i	1%	1%	21µM*	-2%
Cc1cccn2c(=O)c3cc(S(=O)(=O)c4ccc(Br)cc4)c(=N)n(C4CCCC4)c3nc12	i	3%	10%	i	-25%
O=c1c2c3c(sc2nc(NCCO)n1CCc1ccccc1)CCCCC3	u	u	4.6µM*	u	u
CCOC(=O)C1(Cc2cccc(OC)c2)CCCN(Cc2ccc(NC(C)=O)cc2)C1 (stereo not drawn)	i	-1%	2%	i	2%
O=C(Nc1ccc(F)cc1)C1CC(=O)n2cnnc2N1 (stereo not drawn)	i	3%	-29%	i	0.65µM*
c1ccc(C[C@H]2CN=C(Nc3ccccc3)N2CCC2CCCC2)cc1	i	u	8%	i	37%[9.22 µM]
CCCCN(CCCC)S(=O)(=O)c1ccc(NS(=O)(=O)c2ccc(NC(C)=O)cc2)cc1	i	-6%	15µM*	i	2%
CC(C)(C)C(=O)N1CCN(c2ccc(NC(=O)c3ccc([N+](=O)[O-])o3)cc2)CC1	u	u	1.8µM*	u	1.8µM*
Cc1onc(-c2ccccc2)c1C(=O)N1CCN(c2ccccc2F)CC1	i	-5%	-9%	i	-15%
CN(C)C=Nc1ncc2c([nH]c3ccccc32)c1C#N	u	u	29%	7.3µM*	15%
O=C(c1cc(-c2ccc(Br)cc2)nc2ccccc12)N1CCC1	i	-15%	17%	i	-2%
Cc1ccc(C(=O)NC(=S)Nc2cccc(NC(=O)c3ccccc3Cl)c2)cc1[N+](=O)[O-]	i	18µM*	-5%	i	-8%
CN(C)/C=C/c1c([N+](=O)[O-])c2ccc(O)cc2n1-c1ccccc1	i	7.3µM*	u	i	u
Cc1cc(C)cc(-n2ccnc(NCCc3ccccc3)c2=O)c1	i	x	x	i	x
Fc1ccc(C(c2ccc(F)cc2)N2CCN(C/C=C/c3ccccc3)CC2)cc1	u	-16%	23µM*	u	u
COc1cccc(COc2ccc3c(C)cc(=O)oc3c2)c1	i	u	15%	u	0%
Cc1ccccc1CN1C(=O)c2ccccc2C1c1nnnn1Cc1ccccc1 (stereo not drawn)	i	x	x	u	x
COn1c(SCc2cccc(Cl)c2)nc2ccccc2c1=O	u	16%	18%	16µM*	1%
Cc1ccc(C(Nc2ccccn2)c2ccc3cccnc3c2O)cc1 (stereo not drawn)	u	x	x	i	x
O=c1c2ccccc2ncn1Cc1ccc(Cl)c(Cl)c1	i	12%	1.2µM*	i	23%
CCc1ccc(N(C(=O)c2snc(C(N)=O)c2N)C(C(=O)NC2CCCC2)c2ccco2)cc1 (stereo not drawn)	u	u	6.5µM*	23µM*	u
Cc1cc(C)nc(NC(=O)c2ccc(Cl)c(Cl)c2)n1	i	7%	-1%	i	-7%
SMILES	KB-3-1 cytotox	ELG1 DNA repair	MCF10A rerep	KB-V1 MDR tox	SW480 rerep
Cc1ccc(S(=O)(=O)N2CCCCCC2)cc1[N+](=O)[O-]	i	-2%	u	i	-79%
COc1cc2c(cc1NC(=O)C(C)Sc1ccc(NC(C)=O)cc1)oc1ccccc12 (stereo not drawn)	u	16µM*	u	i	17%
CSc1ccc(/C=C2\C=C(C(O)c3ccc(SC)cc3)c3ccccc32)cc1 (stereo not drawn)	16µM*	x	x	u	x
O=C(CNC(=O)c1ccc(Br)o1)NCc1ccc(Cl)cc1	i	-1%	26µM*	i	u
CC(O)(c1ccc(F)c(F)c1)c1nc(-c2ccc(S(C)(=O)=O)cc2)cs1 (stereo not drawn)	u	x	x	21µM*	x
Cc1cccc(OCC(=O)NCCNC(=O)c2ccncc2)c1	i	-1%	0%	i	8%
COc1ccc2cc(CN(Cc3ccco3)C(=S)NCC3CCCO3)c(=O)[nH]c2c1 (stereo not drawn)	u	23µM*	u	u	-36%
O=C(Cc1ccccc1)Nc1sc2c(c1C(=O)Nc1ccccc1Cl)CCCCC2	i	x	x	i	x
COc1ccc(C(C(=O)Nc2c(C)cccc2C)n2c(=O)c(-c3ccco3)nc3ccccc32)cc1 (stereo not drawn)	i	x	x	i	x
CN1CCC(N(C)S(=O)(=O)c2ccc(NC(=O)COc3ccc([N+](=O)[O-])cc3)cc2)CC1	i	17%	6%	i	-5%
Cc1ccccc1-c1nc(CS(=O)CC(=O)NC2CCCCC2)c(C)o1 (stereo not drawn)	i	12%	3%	i	u
Cc1cc(N2CCN(C)CC2)nc2ccc(NC(=S)NCc3cccs3)cc12	i	4%	9.2µM*	i	u
CC(=O)NC1=C(Nc2ccc(N(C)C)cc2)C(=O)c2ccccc2C1=O	i	u	8%	i	18%
COc1ccccc1OCC(=O)NCC1CCCCC1	i	u	4%	21µM*	-2%
OC1CCCN(c2c3c(nc4cc(-c5cccc(Cl)c5)nn24)CCC3)C1 (stereo not drawn)	i	21µM*	-5%	16µM*	6%
Cc1ccccc1Cn1nnc2c1C(=O)c1ccccc1C2=O	u	x	23%	13µM*	u
Cn1ncc2c(N3CCN(c4ccc(Cl)c(Cl)c4)CC3)ncnc21	i	u	11%	2.3µM*	-4%
CN(CC(=O)Nc1ccc(F)cc1)C(=O)C1CCN(S(=O)(=O)c2ccc3c(c2)OCCO3)CC1	i	-14%	14%	i	-491%
CC(=O)Nc1ccc2[nH]c(C)cc(=O)c2c1	i	17%	-2%	u	-4%
CC(C)CC(=O)/C(=C\c1ccc(Cl)cc1Cl)n1cncn1	u	21µM*	4.6µM*	i	6.5µM*
CCCS(=O)(=O)c1c(S(=O)(=O)CCC)c2c(C)cccn2c1C(N)=O	i	14%	-2%	i	-3%
CCOC(=O)CC1=CSC2=NS(=O)(=O)CCN12	i	4%	-3%	i	-2%
CC1CN(S(=O)(=O)N(C)C)CCN1S(=O)(=O)N(C)C (stereo not drawn)	i	12%	0%	i	-5%
